# Assay results published in the OligoGym collection.
# Target: RSPH9
# Assay: pooled miR-30 sensor sort-seq; sequence = guide strand
# Conditions: shRNA
# Further: reference of the scale not given here.
row,Sequence,sensor-assay potency score (higher = more potent)
1,TATTCTTTAGCTCAACAGGCTC,-1.09
2,TAGCTCAACAGGCTCCCTGAAA,-1.11
3,TTGATCTGGACCACTATTTCTT,-0.0516
4,TAGCCATAGTTCTTGGTGCGGG,-0.956
5,TATTTCTTCTTCAAAGACTTTT,-0.914
6,TCAATGACAGACACCAAGCGGG,-0.168
7,TTTAGCTCAACAGGCTCCCTGA,-0.548

# Target: RTF1
# Assay: as above
# Conditions: shRNA
row,Sequence,sensor-assay potency score (higher = more potent)
1,TACAATCTCTTCAATGTCCTGA,0.771
2,ATTGATTTCATCTAGAGTGGGC,0.501
3,TTTGAGACAAACTCTAAACGGA,0.185
4,TTCGTTTTTCTCGCTCTGCTTT,-0.471
5,TTTTTCTTGATTTCAAATCTTC,-0.239
6,TTTCTCTGTCATCTGTTCCAGA,-0.00304
7,TTCATCATCAGAGTAGACCTCA,0.818
8,TTCTTGATTTCAAATCTTCTTT,-0.27
9,TTGAGACAAACTCTAAACGGAA,-0.778
10,TACTTTGAACAGATCTTCTGAG,0.376
11,TTGAGATTTCTTGTCTAGTTTC,-0.921

# Target: RTN4
# Assay: as above
# Conditions: shRNA
row,Sequence,sensor-assay potency score (higher = more potent)
1,TTCTAGGTCAGTATATTCCCTG,-0.784
2,TAACTAACTTCTCTTCTTCATC,-0.896
3,TTTCTGAGTATTCTAATTCTGA,-0.686
4,TTCACTTTCACATGCTTCCTGT,-0.0605
5,TTTCTGAAGACACAACTTCATC,-1.21
6,TATCTGTTGTGACATAATCTGT,-0.595
7,TAAATCTCTATCTATGAGTAGA,-0.547
8,TTTTGTGTTATCTAAACTGAGC,-0.981
9,TAAAGATCTAACAACGATCTGT,0.175
10,TATTACTAACTAACTTCTCTTC,-0.121
11,TTGTGACATAATCTGTCTCAGA,-1.04
12,TTTCTGAAGTAGGATCTCCTAA,-0.155

# Target: RTTN
# Assay: as above
# Conditions: shRNA
row,Sequence,sensor-assay potency score (higher = more potent)
1,TACTCTTCTGAATTACTCCTTT,0.0347
2,TTAGTAAGTCTAGACAGCCATC,-1.38
3,TTGTATTTGCTCATCTCTGTTA,-0.347
4,TTCTTCACTATGACTACCCAAA,-0.98
5,TATCATCTGTTTCTTCTCGTGC,0.159
6,TTCAGGAGTAACTTCAACCAAA,-0.732
7,TTTAATAACACCATCCTCCTTT,0.89
8,TTTCCTGTCAGTAACTTCCATG,-0.534
9,TTCAAATCAAACATACACCGTC,0.646
